HttQ103 aggreg – inhibitors of mutant huntingtin aggregate formation in PC12 cells; PC12 HttQ103-GFP aggregates, Acumen cytometry, 40 h; 1.1% of 220,000 active; AID 1688; Potency, µM (titrated, usually from 46.1 µM), most hits filed as inhibitors; further: nearly all actives have a fitted effect of over 60% in size
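Compounds (qHTS titration) were added to PC12 cells expressing an ecdysone-driven HTT exon 1 Q103–GFP fusion after induction with 100 nM tebufenozide. Aggregate formation was measured as GFP objects in cell lysates.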
Lamin A splicing – changes lamin A minigene splicing in HeLa cells | HeLa LMNA splicing GFP/RFP minigene ratio, 48 h | AID 1487 | 0.01% of 200,000 active | Potency, µM (top dose mostly 46.1 µM), usual class: inhibitors; active means well fitted inhibition curve with a large enough effect in the signal ratio, with a control signal flat, not every such curve was filed as active; inconclusive means small, poorly fitted or top-dose-only effect, or effect the other way, or a change in a side signal; the % refers to the signal ratio
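S3 HeLa stable clones carrying a lamin A-EGFP splicing minigene plus DsRed2 were seeded at 600 cells/well in Opti-MEM with 2% FBS, pin-dosed and incubated 48 h at 37°C. Acumen cytometry (488 nm) gave the GFP/RFP total-intensity ratio.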
HTT ATP protect – Huntington cell model cytoprotection by ATP luminescence | 0.14% of 230,000 active | Potency, µM (top dose mostly 56.4 µM), hits mostly activators | PC12 HTT-Q103 induced, cytoprotection, ATP luminescence, 40 h | AID 1471; further: nearly all actives have a fitted effect of over 45% in size
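Compounds were screened for protection of PC12 cells against cell death after tebufenozide induction (100 nM final) of mutant Huntingtin exon 1 (Q103) fused to GFP.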
HPGD block – blocks human HPGD enzyme activity. Potency, µM, hits mostly inhibitors. 4.3% of 150,000 active. purified HPGD, NADH fluorescence kinetic, PGE2 substrate; active means well fitted inhibition curve with a large enough effect, not every such curve was filed as active; inconclusive means small, poorly fitted or top-dose-only effect, or another doubt; inactive means no such curve, though single readings can be large or run the other way
Target sequence (P15428 whole entry, looked up): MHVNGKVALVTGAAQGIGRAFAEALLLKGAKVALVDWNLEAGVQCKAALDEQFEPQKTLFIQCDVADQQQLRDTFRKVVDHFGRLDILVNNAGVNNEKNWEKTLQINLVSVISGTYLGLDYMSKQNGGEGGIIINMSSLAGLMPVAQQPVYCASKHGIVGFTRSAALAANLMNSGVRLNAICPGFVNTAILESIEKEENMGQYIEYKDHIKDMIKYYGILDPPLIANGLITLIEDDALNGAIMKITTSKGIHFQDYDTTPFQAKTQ
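20 nM HPGD preincubated 15 min at room temperature with compound in 50 mM Tris-HCl pH 8, 0.01% Tween 20. Started with 1 mM NAD+ and 30 uM prostaglandin E2; NADH fluorescence (360/450 nm) read 5 times over 30-s intervals, last minus first.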
ALDH1A1 block – inhibitors of human aldehyde dehydrogenase 1A1; Purified ALDH1A1, NADH fluorescence, propionaldehyde substrate; Potency, µM (highest dose often 75.3 µM), actives largely listed as inhibitors; 7.3% of 220,000 active; AID 1030; active means well fitted inhibition curve with a large enough effect, not every such curve was filed as active; inconclusive means small, poorly fitted or top-dose-only effect, or another doubt; inactive means no such curve, though single readings can be large or run the other way
Of the large screens only hits and unclear results are named; the others gave an inactive call. Only some compounds are listed: those with a hit (about 8.8% of all), similar ones and a draw of the others. Unless noted, the call rests on the fitted dose curve; in most records, active means well fitted curve in the direction sought with a large enough effect; inconclusive means small, poorly fitted or top-dose-only effect, or another doubt; inactive means no such curve, though single readings can be large; an effect the other way counts as inactive or inconclusive.

CN1CCN(CN2C(=O)C3C4C=CC(C3C2=O)C2C3C(=O)N(CN5CCN(C)CC5)C(=O)C3C42)CC1 (stereo unspecified)	none (no result: HttQ103 aggreg, Lamin A splicing)
Cc1cc2c3c(c1)C(C)CC(C)(C)N3C(=O)C2=O (stereo unspecified)	ALDH1A1 block 0.159µM (no result: HttQ103 aggreg, HTT ATP protect, HPGD block)
COc1ccccc1NC(=S)N1CCN(C(=O)C2CCCO2)CC1 (stereo unspecified)	HTT ATP protect inconclusive (no result: HPGD block)
Cc1ccc(NC(=O)/C=C/C(=O)O)c([N+](=O)[O-])c1	ALDH1A1 block 18µM
COc1ccc(CN(CC2CCCO2)C(=O)c2cc3ccccc3oc2=O)cc1 (stereo unspecified)	none (no result: Lamin A splicing, HPGD block)
O=C1CCCC=C1[C@H](CCc1ccccc1)OC(=O)c1ccc(Br)cc1	none (no result: HttQ103 aggreg, Lamin A splicing, HPGD block)
Cc1ccc(C(=O)c2cc([N+](=O)[O-])ccc2N2CCCCC2)cc1	Lamin A splicing inconclusive, ALDH1A1 block 20µM
C/C(Cn1cnc([N+](=O)[O-])n1)=N\NC(=O)c1cccnc1	none
COc1ccc(NC(=O)CSC2=Nc3ccccc3C3=NC(Cc4ccccc4)C(=O)N23)cc1 (stereo unspecified)	none (no result: HttQ103 aggreg, HTT ATP protect, HPGD block, ALDH1A1 block)
CNc1ccc(/C=C2\COc3ccccc3C2=O)cc1[N+](=O)[O-]	HPGD block 1.6µM
COc1ccc(N(C(=O)c2ccco2)S(=O)(=O)c2ccc(F)cc2)cc1	HPGD block 28µM
Cc1cc(C)nc(NS(=O)(=O)c2ccc(NC(=O)CN3C(=O)C4CC=CCC4C3=O)cc2)n1 (stereo unspecified)	ALDH1A1 block 32µM (no result: Lamin A splicing, HPGD block)
Cc1ccc(NC(=O)C2CCCN(c3ncnc4c3nc3n4CCCCC3)C2)cc1F (stereo unspecified)	none (no result: HttQ103 aggreg, HTT ATP protect, HPGD block, ALDH1A1 block)
Cc1ncoc1C(=O)N1CCCC(C(=O)c2ccc(C(F)(F)F)cc2)C1 (stereo unspecified)	ALDH1A1 block 15.8µM (no result: Lamin A splicing, HPGD block)
Cc1ccc(C2=NN3C(C2)c2ccccc2OC32C(=O)Nc3ccccc32)cc1 (stereo unspecified)	Lamin A splicing inconclusive, ALDH1A1 block inconclusive
COc1ccccc1N(C(=O)c1ccncc1)c1nc(-c2ccc([N+](=O)[O-])cc2)cs1	Lamin A splicing inconclusive, ALDH1A1 block 11µM
COc1ccc(Cl)cc1NC(=O)C(OC)c1ccccc1 (stereo unspecified)	ALDH1A1 block 1.6µM (no result: Lamin A splicing, HPGD block)
O=C(CN1CCN(c2ccccc2)CC1)N1CCc2[nH]c3ccccc3c2C1	none
CC(=O)Nc1ccc(S(=O)(=O)Nc2ccc(S(=O)(=O)N3CCCCCC3)cc2)cc1	ALDH1A1 block 3.98µM
CCCCNC(=O)CN1C(=O)c2cccnc2Sc2ccccc21	none (no result: HttQ103 aggreg, HTT ATP protect, HPGD block, ALDH1A1 block)
CCN(CC)S(=O)(=O)c1ccc2nc(NC(=O)c3cccnc3)sc2c1	none (no result: HttQ103 aggreg, HTT ATP protect, HPGD block, ALDH1A1 block)
COCCNC(=O)c1cccc(Nc2nc(-c3ccccc3)c3cc(Cl)ccc3n2)c1	HttQ103 aggreg inconclusive, Lamin A splicing inconclusive, HTT ATP protect inconclusive, HPGD block 28µM
O[C@H](CNc1ccccn1)c1ccccc1	none (no result: HttQ103 aggreg, Lamin A splicing)
COc1ccccc1OCC(=O)NCCS(=O)(=O)N1CCN(c2ccccc2OC)CC1	none (no result: HttQ103 aggreg, HTT ATP protect, HPGD block, ALDH1A1 block)
Cc1ccc([N+](=O)[O-])cc1NC(=O)c1ccc(C(C)(C)C)cc1	HttQ103 aggreg inconclusive, HPGD block 16µM
CCOc1cc(/C=C2/COc3ccccc3C2=O)ccc1OCC(=O)N(C)C	HTT ATP protect inconclusive (no result: Lamin A splicing, HPGD block)
NC(=S)NNC(=O)Nc1cccc(Cl)c1	none (no result: HTT ATP protect)
CCCCC(c1nnnn1Cc1ccco1)N1CCN(C(=O)c2ccco2)CC1 (stereo unspecified)	ALDH1A1 block 14.1µM
O=C(CSc1nncc2ccccc12)N1CCOCC1	HPGD block 28.2µM, ALDH1A1 block inconclusive
CCOc1ccccc1NC(=O)CN(C)S(=O)(=O)c1ccc(OC)c(C)c1	HPGD block 15.8µM, ALDH1A1 block inconclusive
Cc1cc([N+](=O)[O-])c(C)cc1-c1ccc(/C=N/NC(=O)Cn2nnnc2N)o1	ALDH1A1 block 15µM (no result: HPGD block)
CCOc1cc(CNCCSc2nnnn2C)cc(Br)c1OCc1ccccc1F	ALDH1A1 block inconclusive
CCCOc1ccc(Cn2cnc3ccccc32)cc1	HttQ103 aggreg 25µM, Lamin A splicing inconclusive
CCOc1cc(/C=C2\CCC/C(=C\c3cc(Cl)c(O)c(OCC)c3)C2=O)cc(Cl)c1O	HPGD block 16µM, ALDH1A1 block 2.5µM
Cc1nc(NC(=O)c2ccc([N+](=O)[O-])cc2Cl)sc1C(=O)N(C)C	HPGD block 14µM, ALDH1A1 block 13µM (no result: HTT ATP protect)
COc1ccc(CCNC(=O)c2sc3nc4n(c(=O)c3c2C)CCCC4)cc1OC	none (no result: HttQ103 aggreg, HTT ATP protect, HPGD block, ALDH1A1 block)
CN(C)CCCN1c2ccccc2Sc2cnccc21	none (no result: HttQ103 aggreg, Lamin A splicing)
COc1ccc(Cn2nnnc2CN(Cc2cc3cccc(C)c3[nH]c2=O)C2CCCC2)cc1	HttQ103 aggreg inconclusive, ALDH1A1 block inconclusive
CCN1CCN(CCCNC(=O)C2c3ccccc3C(=O)N(c3ccc(OC)cc3)C2c2ccc(OC)cc2)CC1 (stereo unspecified)	none (no result: HPGD block)
COC(=O)[C@@H]1CCCN1C(=O)CCc1nnc(CCC2CCCCC2)o1	Lamin A splicing inconclusive (no result: HPGD block)
Cc1ccc(C(=O)Nc2sc(C)c(-c3ccccc3)c2C(N)=O)cc1[N+](=O)[O-]	HPGD block 25.1µM, ALDH1A1 block 10µM

High-throughput results from PubChem BioAssay.
